Experimental data reported in PubChem BioAssay AID488969 (Vanderbilt High Throughput Screening Facility, 2010).
The full ranking holds about 110,000 compounds; the median of “z-score” is about -0.1, and the highest 2% start at about 2. What follows is part of a selection rich in the highest values, with near analogues and random picks from the rest. The source made the active and inactive calls.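 How the source made its calls: active means z-score in the third read window above 3 or below -3; inactive means the rest.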

Target: Metabotropic glutamate receptor 8 (Rattus norvegicus) (UniProt P70579)
Test: mGluR8 Gi/Go-coupled signaling modulation – cell-based, rat, thallium flux, HTS, primary screen (AID 488969)
Conditions: HEK293 rat mGluR8, GIRK (G protein-gated inwardly rectifying potassium channel) thallium flux, FluoZin2; at 10 µM; stronger effect = higher value; submaximal glutamate (EC20) added with thallium

Sequence of Metabotropic glutamate receptor 8 (Rattus norvegicus) (P70579 whole entry, looked up): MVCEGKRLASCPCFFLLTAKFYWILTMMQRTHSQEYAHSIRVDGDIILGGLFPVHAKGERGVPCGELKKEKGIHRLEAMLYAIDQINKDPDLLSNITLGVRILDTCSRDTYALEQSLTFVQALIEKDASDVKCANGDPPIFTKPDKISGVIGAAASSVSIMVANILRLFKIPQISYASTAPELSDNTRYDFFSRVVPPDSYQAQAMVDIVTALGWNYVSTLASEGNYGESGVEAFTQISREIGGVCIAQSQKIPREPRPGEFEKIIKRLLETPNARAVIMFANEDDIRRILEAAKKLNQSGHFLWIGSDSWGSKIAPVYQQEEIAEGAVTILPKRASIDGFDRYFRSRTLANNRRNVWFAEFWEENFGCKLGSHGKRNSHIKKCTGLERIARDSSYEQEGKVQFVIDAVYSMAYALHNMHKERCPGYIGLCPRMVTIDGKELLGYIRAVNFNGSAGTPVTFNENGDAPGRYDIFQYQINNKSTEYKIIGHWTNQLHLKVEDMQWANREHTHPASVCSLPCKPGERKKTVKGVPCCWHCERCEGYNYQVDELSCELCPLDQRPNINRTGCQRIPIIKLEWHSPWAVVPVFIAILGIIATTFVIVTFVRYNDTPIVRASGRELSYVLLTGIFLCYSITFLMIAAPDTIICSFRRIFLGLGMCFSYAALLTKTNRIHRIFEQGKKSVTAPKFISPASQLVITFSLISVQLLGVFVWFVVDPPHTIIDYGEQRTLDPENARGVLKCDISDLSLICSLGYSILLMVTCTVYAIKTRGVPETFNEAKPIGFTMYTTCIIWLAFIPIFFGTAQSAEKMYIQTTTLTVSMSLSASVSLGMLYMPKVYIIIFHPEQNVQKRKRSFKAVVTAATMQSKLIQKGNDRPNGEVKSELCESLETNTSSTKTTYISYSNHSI

SMILES	z-score
CCc1ccc(/C=C/C(=O)c2cc(Br)ccc(=O)c2O)cc1	2.17
O=C(O)COc1ccc(/C=N/n2c(COc3ccccc3)nc3ccccc3c2=O)cc1	-0.124
CN=Cc1sc2ccccc2c1O	0.0625
CSc1nc(N2CCOCC2)c2c(c1C#N)CCCCC2	-0.315
CC(=O)c1ccc(NC(=O)CSc2ccc(-c3ccc4c(c3)OCO4)nn2)cc1	-0.125
CCOc1ccc(S(=O)(=O)Nc2ccccc2C(=O)N/N=C/c2c(OC)ccc3ccccc23)cc1	-0.58
COc1ccc(Cl)cc1N(C)C(=O)CCc1nc(-c2ccc(C)cc2)no1	0.139
COc1ccc(CC(=O)N/N=C/c2cccn2-c2ccc([N+](=O)[O-])cc2)cc1OC	-0.892
CCOc1cc(/C=N/NC(=O)CNc2cccc(C)c2)ccc1OC(=O)c1ccccc1	5.52 (active)
Cc1cccc(C(=O)NC(=S)NNC(=O)c2cccs2)c1	5.42 (active)
Cc1cccc(-n2ncc3c(NCCCO)ncnc32)c1	0.607
O=C(Nc1cccc(Cl)c1)Nc1nnc(-c2ccncc2)s1	-0.194
CC(C)(C)Cc1nc(-c2ccc(Cl)cc2)no1	0.892
CCCn1c(SCC(=O)N2CCCc3ccccc32)nnc1-c1ccccn1	-0.0622
Cc1cc(/N=C/N(C)C)on1	-0.0351
C=CCN(C(C)=O)C1CC(=O)N(c2ccc(OCCC)cc2)C1=O (stereo not given)	-0.00882
COc1ccc(C(=O)C(CCCCC(CN(C)C)C(=O)c2ccc(OC)cc2)CN(C)C)cc1 (stereo not given)	-0.494
Cc1ccc(CN=C2Nc3ccccc3CS2)cc1	-0.225
COc1cccc2c1OC[C@@H](CO)[C@H]2N(C)C(=O)Nc1ccc(Cl)cc1Cl	0.0803
Cc1c(NCc2cc(Cl)ccc2O)c(=O)n(-c2ccccc2)n1C	-0.0479

SMILES	z-score
O=C(c1ccccc1NS(=O)(=O)c1cccs1)N1CCCC1	0.676
CCCCCCn1c2c(c(=N)c3c1CCC3)CCC2	1.81
Cc1cccc(NC(=S)NC(=O)CCc2ccccc2)c1	2.74
O=C(Cc1ccc(Cl)cc1)Nc1ccc(N2CCN(C(=O)c3ccco3)CC2)c(Cl)c1	2.13
O=C(NNC(=S)Nc1ccccc1)C1CC1	-0.336
O=C(CN1CCCCCCC1)N/N=C/c1ccc(F)c(F)c1	-0.563
CC(=O)Nc1c(C)ccc2nsnc12	0.0413
COc1ccc(C2C3=C(CC(C)(C)CC3=O)Nc3cc4c(cc32)OCO4)cc1 (stereo not given)	-0.138
CCOc1ccc(NC(=S)N/N=C(\C)Cc2ccc(OC)cc2)cc1	1.35
Cc1onc(-c2ccccc2)c1C(=O)NNC(=S)NC(=O)c1ccc(Cl)cc1Cl	0.272
CCOC(=O)c1c(NC(=O)CSc2nc3ccccc3s2)sc(C(C)=O)c1C	-0.129
CC(=C/C(=O)O)/C=C/c1ccc([N+](=O)[O-])cc1	-0.0461
COc1ccccc1OC1=NS(=O)(=O)c2ccccc21	-0.276
Cn1c(-c2ccccc2O)cc2ccccc21	0.085
O=C(Nc1ccc2oc(-c3ccncc3)nc2c1)c1c(F)c(F)c(F)c(F)c1F	3.39 (active)
CCn1c(-c2cccs2)nc2ccccc21	-0.122
O=C(Nc1nnc(-c2ccccn2)o1)c1cccc(Br)c1	0.334
CCC(COC(=O)Nc1cccc(C)c1C)NC(=O)OCC(C)C (stereo not given)	-0.549
Cc1cccc(N=C2NC(=O)/C(=C/C=C/c3ccco3)S2)c1C	3 (active)
Nc1nc(CSC(=S)N2CCN(c3ccccc3)CC2)nc(Nc2ccccc2)n1	0.00399

SMILES	z-score
O=C(O)C1CC=CCC1C(=O)NCc1ccc2c(c1)OCO2 (stereo not given)	-0.618
Cc1ccc2nc(NC(=O)CSc3nc4ccccc4o3)sc2c1	0.182
COC(=O)C1C2C=CC3(CN(Cc4ccco4)C(=O)C13)O2 (stereo not given)	0.49
CCS(=O)(=O)c1ccc(S(=O)(=O)CC)s1	-0.137
CN=C1c2cc3c(Br)c(OC)ccc3n2CCN1C	0.218
O=C(CSc1nc2cc(Cl)ccc2c(=O)n1Cc1ccco1)Nc1ccc(S(=O)(=O)N2CCOCC2)cc1	2.05
Cc1ccc(S(=O)(=O)CC(=O)Nc2nc(-c3ccccc3)cs2)cc1	1.27
Cc1cccc(C(=O)NNC(=O)C(=O)NC(C)(C)C)c1	2.45
COc1ccc2cc(C(=O)Nc3ccc(F)cc3)sc(=O)c2c1OC	0.534
O=C(Nc1cccc(-c2nc3ccccc3s2)c1)c1cc(-n2cnnc2)ccc1Cl	-0.00826
COc1cc2c(cc1Cl)/C(=C\CCN(C)C)c1ccccc1S2	-0.852
Cc1cccc(N(C(=O)c2csnn2)C(C(=O)NC(C)(C)C)c2ccncc2)c1 (stereo not given)	-0.134
CCOC(=O)C1CCCN(C(=O)COc2ccccc2O)C1 (stereo not given)	0.0285
COc1ccc(C(C(=O)NC(C)(C)C)N(CC2CCCO2)C(=O)CCC(=O)Nc2cc(C)on2)cc1 (stereo not given)	-0.202
CCn1cc(S(=O)(=O)CC(=O)Nc2cc(C)ccc2C)c2ccccc21	2.61
CC(C)(C)C(C(Oc1ccc(Cl)cc1)n1cncn1)n1nnnc1C(c1cccc(Cl)c1)N1CCCCC1 (stereo not given)	0.12
CC(C)(C)C(=O)NC(=S)N1CCCC1	-0.128
CCOc1ccccc1NC(=O)c1cccc(NC(=O)c2ccco2)c1	-0.729
CCNC(=S)N/N=C/c1cccc(C)c1	0.00977
COC(=O)c1ccccc1NC(=S)NC(NC(=O)c1ccco1)C(Cl)(Cl)Cl (stereo not given)	15.3 (active)
